# Screening results as filed in PubChem BioAssay.
# rRNA inh HTS – inhibitors of bacterial rRNA selective over humanized ribosomes; E. coli WT GFP vs humanized-ribosome RFP mutants, fluorescence, 24 h; hits give low values; DMSO median 0, no signal -100; GFP signal change (wild-type ribosome), % (no concentration beside the values); actives 1.6% (n = 350,000);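 active = significant combined selectivity score with lowered wild-type GFP, culture density cut under 30%, mutant RFP and density less affected; inactive = any of these conditions unmet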
# PGC1a acetyl inh – lowers PGC1a acetylation signal in U2OS cells; AlphaScreen anti-acetyl-lysine; with virally co-expressed GCN5 acetyltransferase; inhibition, % at 15.6 µM; actives 0.17% (n = 350,000);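 active = every replicate shows inhibition of at least 40%; inconclusive = mean inhibition at least 40% but some replicate below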;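 note: 0% = neutral control wells and 100% = positive control wells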
# PAX8 reporter – lowers PAX8-driven luciferase in RMG-I cells | RMG-I TPO-luciferase reporter, SteadyGlo, 24 h | inhibition, % at 12.6 µM | actives 1.2% (n = 360,000);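 active = mean replicate inhibition at least 60% with every replicate also reaching 60%; inconclusive = only one of the two criteria is met; inactive = mean below 60% and not all replicates reaching 60%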;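 note: luciferase light reporting Pax8 driven TPO promoter activity; plate controls were median of neutral control wells for no effect and mitoxantrone controls for full effect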
# SIRT5 block – inhibitors of human sirtuin-5 desuccinylase. inhibition, % at 15 µM. actives 1.1% (n = 330,000). Q9NXA8. AID 652115. Purified SirT5, succinyl-peptide AMC, trypsin-coupled fluorescence; in the data active = inhibition above about 15%; inconclusive = no clear call, values can overlap the other calls
# Target sequence (Q9NXA8 whole entry, looked up): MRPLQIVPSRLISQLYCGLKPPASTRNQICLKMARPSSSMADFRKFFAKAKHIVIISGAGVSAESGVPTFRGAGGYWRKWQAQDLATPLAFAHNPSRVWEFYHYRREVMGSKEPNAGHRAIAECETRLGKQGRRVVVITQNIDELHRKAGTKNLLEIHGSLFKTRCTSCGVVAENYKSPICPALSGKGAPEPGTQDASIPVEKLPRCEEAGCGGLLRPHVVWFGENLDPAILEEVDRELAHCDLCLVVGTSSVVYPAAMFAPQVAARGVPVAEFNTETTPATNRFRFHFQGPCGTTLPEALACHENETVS
# EWS-Fli inh – EWS/Fli transcriptional activity inhibition. A673 NR0B1-luciferase reporter, viability-normalised. inhibition, % at 12.6 µM. actives 0.67% (n = 350,000);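 active = mean inhibition of at least 50% after viability correction, with every replicate also passing that limit; inconclusive = mean reaches 50% but only one of two replicates passes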;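 note: firefly luciferase signal divided by Alamar Blue viability fluorescence both relative to DMSO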
# LGR2 inh – inhibitors of bursicon-induced Drosophila LGR2 receptor cAMP signaling; HEK293 LGR2, CRE-luciferase, bursicon-stimulated, 4 h; inhibition, % at 9.99 µM; actives 0.35% (n = 380,000);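 active = drop in luminescence signal, shown as inhibition above about 50% in the replicate tests, limit read from the data, passing the limit was not always enough; inconclusive = probably only some replicates passing the limit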;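 note: agonist challenge used bursicon conditioned medium at about half maximal strength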
# DNA binder FP – binds DNA displacing acridine orange; shares compounds with EWS-Fli inh; salmon sperm DNA acridine orange fluorescence polarization; AC35, µM (series often up to 68 µM), for inactives: at the top dose activity change, negative = DNA binding; actives 2% (n = 640); AID 720586;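 active = fitted curve reaches a 35% signal fall AC35 below twice the sample's top valid tested dose, actives reach about 48 µM in these data; inactive = the rest, including activity in the rising direction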;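 note: lower polarization ratio signals compound binding to DNA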
# * = called active by the depositor; ? = inconclusive; . = not tested or not shown. Hits are enriched below; roughly 3.4% of the tested compounds scored in any of these assays.
SMILES,rRNA inh HTS,PGC1a acetyl inh,PAX8 reporter,SIRT5 block,EWS-Fli inh,LGR2 inh,DNA binder FP
COc1ccc(/C=C/C(=O)c2cc(F)ccc2OC(=O)c2ccccc2OC)cc1OC,-7.2,.,85.2*,-0.4,59.4*,?,-4.2%
C[C@H]1CN([C@@H](C)CO)C(=O)c2cccc(NC(=O)CCCCCC(=O)Nc3ccccc3N)c2O[C@@H]1CN(C)Cc1ccc2c(c1)OCO2,-12.3,1.5,.,3.3,56.8*,3.4,11.1%
Nc1cc2c(cc1Br)[nH]c(=O)c1ccccc12,-13.4,11.1,6.1,-0.7,52.2*,.,-2.3%
O=C(CC1CC1)N1[C@H](CO)[C@H]2c3ccccc3N(S(=O)(=O)c3ccccc3)C[C@H]21,-6.6,-3.8,-9.8,-0.7,-0.7,-3.0,.
C[C@H]1CN([C@@H](C)CO)C(=O)c2cc(-c3cccc(C#N)c3)cnc2O[C@@H]1CN(C)C(=O)C1CCCCC1,-3.8,-2.2,16.0,4.1,1.6,-0.4,.
CC=Cc1ccc2n(c1=O)C[C@H]1[C@H](CO)[C@@H](C(=O)NC3CCC3)N(Cc3ccncc3)[C@@H]21 (mixture of isomers),4.6,-8.6,-2.7,-1.9,2.7,-2.1,.
CN(C)c1ccc(/C=N/Nc2nc3ccccc3o2)cc1,16.1,-4.3,-19.0,-3.0,68.2*,67.1*,-6.5%
O=C(O)c1ccccc1C(=O)Nc1ccc(Oc2cccc3ccccc23)cc1,-56.6,.,26.1,-1.1,85.7*,18.3,-8.5%
CCOC(=O)C1CCCN(CC(=O)NC2=Nc3ccccc3N=C(C)C2c2ccccc2)C1 (centres undefined),.,-3.4,-0.7,.,.,.,.
C[C@@H]1CN([C@H](C)CO)C(=O)c2cccc(NC(=O)c3nc4ccccc4s3)c2O[C@H]1CN(C)C(=O)Nc1ccccc1,-4.4,8.2,25.0,2.1,7.4,-5.4,.
COCC(=O)Nc1ccc2c(c1)C(=O)N(C)C[C@@H](OC)[C@@H](C)CN(Cc1ccccc1F)[C@@H](C)CO2,-0.1,-11.8,-7.9,6.7,4.5,-7.6,.
CC(C)(C)C1CCC(OCC(O)CN2CCN(Cc3ccccc3)CC2)CC1 (centres undefined),-26.5,2.8,-2.8,-0.8,9.7,6.0,.
COc1ccccc1NC(=O)N1CCCCN2[C@H](CO)[C@H](c3ccc(-c4cccc(C)c4)cc3)[C@H]2C1,-57.1,-2.9,104.0*,-0.7,61.4*,20.9,-5.7%
CN(C)c1ccc2c(c1)[C@@H]1C[C@@H](CC(=O)NCc3ccc(Oc4ccccc4)cc3)O[C@H](CO)[C@@H]1O2,-7.2,-3.9,51.5,8.0,52.5*,.,3.4%
CC(Oc1cccc(Cl)c1)C(=O)NCCCCc1ccccc1 (centres undefined),-46.8,.,-3.5,2.0,87.4*,-19.2,1.0%
Cc1noc(C)c1NC(=O)Nc1ccc2c(c1)CC(=O)N([C@H](C)CO)C[C@@H](C)[C@@H](CN(C)Cc1ccc(Cl)c(Cl)c1)O2,-7.1,1.1,8.3,-3.4,61.2*,-6.8,-0.1%
CCCCCCN(C(=O)CCCCCN1C(=O)NC(c2ccc(Cl)cc2)C(C(=O)OCc2ccccc2)=C1C)C(C(=O)NCCCC)c1ccc(OCC(=O)OC)c(C(=O)OC)c1 (centres undefined),10.6,.,58.5,-2.4,66.0*,3.7,-0.1%
C[C@H](CO)N1C[C@H](C)[C@H](CN(C)CC2CC2)Oc2cc(C#Cc3cccc(F)c3)ccc2S1(=O)=O,-1.1,-16.9,8.3,-5.0,12.2,37.5,.
O=C(O)c1ccc2cc(-c3ccccc3)[nH]c2c1,.,14.7,49.8,-47.7,63.9*,.,-7.7%
Cc1ccccc1S(=O)(=O)N1CC[C@@H]2[C@@H](CO)Nc3ccc(-c4ccc(C#N)cc4)cc3[C@@H]21,-6.4,17.7,24.0,2.9,54.4*,-1.6,-16.8%
CC(C)C#Cc1ccc2c(c1)O[C@H](CN(C)C(=O)C1CCCCC1)[C@@H](C)CN([C@@H](C)CO)S2(=O)=O,-4.5,-2.5,.,.,18.6,17.4,.
Cc1ccc(NC(=O)c2ccc(OCC3CCCO3)cc2)c(C)c1 (centres undefined),.,.,8.3,.,.,2.8,.
COc1ccc(NC(=O)N2CCCCN3[C@H](CO)[C@H](c4ccc(C#CCC(C)C)cc4)[C@H]3C2)cc1,-58.3,-37.5,31.4,2.4,72.6*,2.6,-2.2%
N/C(=N\OC(=O)c1cccc([N+](=O)[O-])c1)c1ccccn1,8.9,-4.3,-100.7,-4.4,-63.3,12.6,.
C[C@@H]1CN([C@H](C)CO)C(=O)c2cc(N(C)C)ccc2O[C@@H](C)CCCCO[C@H]1CN(C)Cc1ccc(C(=O)Nc2ccccc2N)cc1,4.1,.,.,.,.,.,.
SMILES,rRNA inh HTS,PGC1a acetyl inh,PAX8 reporter,SIRT5 block,EWS-Fli inh,LGR2 inh,DNA binder FP
Cc1ccnc2c1ccc1c(C)ccnc12,.,13.7,.,.,.,.,.
CCS(=O)(=O)NCC[C@@H]1CC[C@@H](NS(=O)(=O)c2cccc(F)c2)[C@H](CO)O1,-1.9,10.4,-3.9,-1.8,1.2,-0.6,.
O=C1Nc2ccccc2C1=Nc1ccccc1-c1ccccc1,3.1,.,9.4,-2.3,54.8*,2.9,-4.6%
Cc1nnc(NC(=O)CCS(=O)(=O)c2ccccc2)s1,7.7,.,22.2,-1.6,-26.0,8.5,.
CS(=O)(=O)N1CC(=O)N2[C@H](CO)[C@@H](c3ccc(C#CC4CCCC4)cc3)[C@@H]2C1,-6.0,-9.9,.,-0.8,-13.0,5.3,.
O=C(Nc1nc(-c2ccc(F)c(F)c2)cs1)c1ccc(OCC2CCCO2)cc1 (centres undefined),12.6,.,14.4,-0.8,73.9*,6.7,-6.0%
N#C[C@H]1[C@@H](c2ccc(C#Cc3cccc(F)c3)cc2)[C@@H](CO)N1C(=O)C1CCC1,-6.4,8.7,.,0.9,-2.4,2.8,.
CN1CCN(C(=O)C[C@@H]2CC[C@H]3[C@@H](COC[C@@H](O)CN3C(=O)Nc3ccc(Cl)cc3)O2)CC1,-23.9,2.4,-43.2,-3.4,-84.7,-33.8,.
Nc1c(C(=O)Nc2ccccc2)sc2ncc([N+](=O)[O-])cc12,22.9,-83.6,-55.1,-1.2,-55.9,-12.4,.
CCOc1ccc(N=Nc2ccc(O)c3ncccc23)cc1,8.6,.,35.4,-3.8,57.8*,-0.8,-8.1%
